Most compounds without a hit are left out; they make up all but 6.1% or so of the library.
D1 antagonist = human D1 dopamine receptor antagonism; P21728; activity change, negative = inhibition, % at 10 µM; 360,000 tested, 3.2% active; HEK293 TREx D1 cells, calcium flux, dopamine EC80; stronger effect = lower value; AID 504652; in the data active = activity change below about -30%; note: % is set by controls: 0 for no effect and ±100 for the full control effect
Target sequence (P21728 whole entry, looked up): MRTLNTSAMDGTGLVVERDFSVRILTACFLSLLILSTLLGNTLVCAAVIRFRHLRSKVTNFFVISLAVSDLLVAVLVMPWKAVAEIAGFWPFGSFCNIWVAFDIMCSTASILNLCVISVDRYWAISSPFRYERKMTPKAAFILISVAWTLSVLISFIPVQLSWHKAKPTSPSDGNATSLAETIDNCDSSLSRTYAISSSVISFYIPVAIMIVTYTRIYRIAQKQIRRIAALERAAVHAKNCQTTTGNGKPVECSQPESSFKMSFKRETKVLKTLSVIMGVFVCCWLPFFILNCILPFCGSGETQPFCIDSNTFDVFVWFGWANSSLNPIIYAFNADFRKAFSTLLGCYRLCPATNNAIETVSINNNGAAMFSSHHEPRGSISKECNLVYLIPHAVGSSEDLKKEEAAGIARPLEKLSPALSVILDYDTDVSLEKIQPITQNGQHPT
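Using tetracycline-induced force-coupled D1 Hek293 cells and a calcium dye, signals were followed for 180 s after compound, then for 180 s after EC80 dopamine, to detect inhibitors.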
DRD3 antagonist = antagonists of human D3 dopamine receptor | 360,000 tested, 2.5% active | max response, negative = inhibition, % | D3R cells, DiscoveRx beta-arrestin luminescence, antagonist mode; stronger effect = lower value | P35462; in the data active = max response below about -50%; inconclusive = no clear call, values can overlap the other calls; note: % is set by controls: 0 for no effect and ±100 for the full control effect
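Cells plated overnight at 1500 cells/well, then exposed to library compounds with dopamine controls for 90 minutes at 37 degrees C. DiscoveRx reagent added for 30–60 minutes at room temperature; luminescence read, quantitative HTS format.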
D1 PAM = human D1 dopamine receptor positive modulation. P21728. HEK293 TREx D1 cells, calcium flux, dopamine EC20 potentiation. potentiation, % at 10 µM. 360,000 tested, 0.036% active. AID 504651; in the data active = potentiation above about 30%; note: 0% is about no effect
D1 ag = agonists of human D1 dopamine receptor; P21728; activation, % at 2 µM; HEK293 T-REx D1 cells, calcium flux, agonist mode; AID 504660; 360,000 tested, 1% active; in the data active = activation above about 30%; note: 0% is about no effect
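Inducible HEK293 T-REx D1 cells, force-coupled to calcium signalling, were plated at 4000 cells/well with tetracycline and held overnight at 30 C. After no-wash calcium dye loading, compound-evoked calcium rise over 180 s flagged agonists.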
DRD3 agonist = activates the human D3 dopamine receptor; D3R DiscoveRx beta-arrestin cells, luminescence, 90 min; 410,000 tested, 0.58% active; P35462; max activation, %; AID 652048; in the data active = max activation above about 30%; note: 0% is about no effect
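Cells at 1500/well, incubated overnight, then treated with pinned compounds (dopamine as control) for 90 min at 37 degrees C. DiscoveRx reagent added for 30 - 60 minutes at room temperature; luminescence read.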
* = called active by the depositor; u = inconclusive; x = no result given; ! = a repeat was not active.

SMILES | D1 antagonist | DRD3 antagonist | D1 PAM | D1 ag | DRD3 agonist
CN(C)S(=O)(=O)N1CCN(S(=O)(=O)c2ccc3ccccc3c2)CC1 | -20.8 | -19.7 | -12.2 | 3.7 | 7.1
CCOCCCN(Cc1ccco1)C(=O)c1cc2c(s1)-c1c(C)cccc1OC2 | -12.0 | x | -5.7 | 6.0 | 4.4
Cc1ccc(C)c(NC(=O)Cn2c(=O)n(Cc3ccco3)c(=O)c3oc4ccccc4c32)c1 | 6.2 | x | -4.7 | 1.0 | -14.0
CCOc1ccc(NC(=O)Cn2cc(C(=O)c3ccc(CC)cc3)c(=O)c3ccc(C)nc32)cc1 | 4.3 | x | -2.5 | 2.3 | -12.8
Cc1noc(C)c1S(=O)(=O)N1CCCC(C(=O)Nc2ccc(C(C)C)cc2)C1 (stereo unspecified) | -3.6 | x | 4.5 | 3.4 | -9.3
COc1cc([N+](=O)[O-])cc(/C=N/NC(=O)C(C)Nc2cccc(C)c2)c1O (stereo unspecified) | -12.9 | -54.8* | -5.4 | 1.7 | -19.5
OC(COCc1ccccc1)CN1CCN(c2ccccc2)CC1 (stereo unspecified) | 0.7 | u | -2.4 | 1.4 | 11.1
C=CCN(c1ccccc1Cl)S(=O)(=O)c1cccc(C(=O)NCCc2ccc(OC)cc2)c1 | -32.1* | -1.2 | -8.5 | 3.1 | -3.8
Cc1c(C(=O)N(C)C)sc2c1c(=O)n(-c1ccccc1C(F)(F)F)c(=O)n2Cc1cccc(F)c1 | 4.3 | x | -3.3 | 3.1 | 3.6
CCOC(=O)c1ccc(NC(=O)CN2c3ccccc3S(=O)(=O)c3ccccc32)cc1 | -9.6 | x | -4.3 | 10.5 | 15.1
COc1ccc(CN2CCCCCC2)c(C)c1C | -0.8 | -75.2* | 2.7 | 2.5 | -35.7
COc1ccc(NC(=O)c2ccco2)cc1NC(=O)C(C)(C)Oc1ccc(Cl)cc1 | -10.6 | x | -4.5 | 8.7 | -0.4
CCCCCCCNC(=O)C1(CC2CC(c3ccccc3)=NO2)CCN(C(=O)OC(C)(C)C)CC1 (stereo unspecified) | -37.0* | 1.5 | -10.1 | 3.1 | -40.8
C=CCNC(=S)NNC(=O)c1cccn(Cc2ccc(Cl)cc2Cl)c1=O | 25.2 | -73.3* | -3.4 | 2.3 | -11.6
Cc1c(C(=O)c2ccc3c(c2)OCO3)ccc2c1OCO2 | x | 5.8 | x | x | 1.9
Cc1c(C(=O)N2CCN(c3ncccn3)CC2)oc2c(Cl)cccc12 | 2.4 | 38.0 | 1.4 | 5.7 | 7.2
CCOC(=O)CN1C(=O)N[C@@H](CCc2ccccc2)C(C(C)=O)=C1C | x | -1.4 | x | x | 22.3
COc1ccc(C(=O)/C=C/c2cn(CC(O)CN(CC(C)C)CC(C)C)c3ccccc23)cc1 (stereo unspecified) | 8.2 | x | -1.4 | 12.5 | 2.5
Cc1ccc(OCCSc2nc(-c3ccccc3C)nc3cc(=O)[nH]n23)cc1Cl | -62.4* | x | -6.1 | 25.6 | 2.6
COc1cc(-c2c(C(=O)c3ccccc3)[nH]c(N)c2C(N)=O)ccc1F | x | 21.2 | x | x | 3.2
O=C(CCCN1Cc2ccccc2C1)c1ccc(F)cc1 | -71.2* | -151.4* | -11.5 | 8.8 | -14.9
COc1ccc(N2CCN(c3cc(C)c4ccc(C)cc4n3)CC2)cc1 | 6.4 | -4.2 | -1.8 | 12.4 | -10.7
COc1ccc(N2CCN(CC(O)COc3cc(C)cc(C)c3)CC2)cc1 (stereo unspecified) | 0.8 | 1.2 | 0.6 | 5.7 | -9.7
COc1ccc(NC(=O)C(=O)NCC2(c3ccccc3)CCCC2)c(OC)c1 | -3.9 | x | -0.4 | 0.7 | 2.0
Cc1cc(Nc2cccc(C(F)(F)F)c2)nc2ccc(NC(=O)c3cccnc3)cc12 | -13.1 | x | -5.0 | -1.3 | -7.5
SMILES | D1 antagonist | DRD3 antagonist | D1 PAM | D1 ag | DRD3 agonist
Cc1ccc(C(C)C)c(OC/C(O)=C(\C#N)c2nc3ccccc3[nH]2)c1 | -31.7* | 8.2 | -3.8 | 1.8 | 6.8
O=S(=O)(NC[C@@H]1CCC[C@H](CNS(=O)(=O)c2c(F)cccc2F)C1)c1ccc2c(c1)OCCO2 | -1.6 | x | -4.5 | 5.9 | x
CC(C)Oc1ccc(C(=O)Nc2ccc([N+](=O)[O-])cc2)cc1 | -15.3 | 5.6 | -8.9 | 36.3* | 1.5
O=C(OCn1ncc(Cl)c(Cl)c1=O)c1ccc(C(F)(F)F)cc1 | -48.3* | -85.3* | -4.2 | 0.5 | 1.1
Cn1c(Cn2nnc3ccccc32)nnc1SCC(=O)N1c2ccccc2Sc2ccccc21 | -1.1 | -54.9* | 1.3 | 8.3 | -22.3
Cc1ccc(C(=O)Nc2nnc(S(=O)(=O)N3CCOCC3)s2)cc1 | -12.7 | -57.3* | -6.3 | 0.6 | -9.1
CCCCn1nnnc1C(c1ccccc1)N1CCN(C/C=C/c2ccccc2)CC1 (stereo unspecified) | x | -71.2* | x | x | -14.5
Cc1ccc(N2C(=O)c3oc4cc(C)c(C)cc4c(=O)c3C2c2cccc(O)c2)nc1 (stereo unspecified) | -1.8 | x | 0.7 | 3.2 | -2.1
O=C1NC(=O)[C@H]2[C@@H]1[C@@H]1C=C[C@H]2C1 | x | x | x | x | 3.3
CCNC(=S)NNC(=O)c1cccn(Cc2ccc(Cl)cc2Cl)c1=O | x | -59.2* | x | x | -5.0
COc1cc(C(C)=O)ccc1OCC(O)CN1CCN(c2ccc(C)cc2C)CC1 (stereo unspecified) | -38.7* | -66.8* | -1.2 | 3.1 | -13.4
CSC1=NSC2=NC(=O)/C(=C/c3coc4ccccc4c3=O)C(=N)N12 | -4.2 | -15.5 | 0.2 | 275.1* | -5.0
Cc1cccc(NC(=O)C2CCCN(S(=O)(=O)c3c(C)noc3/C=C/N(C)C)C2)c1C (stereo unspecified) | 1.5 | x | -0.1 | -1.6 | 3.2
CCNC(=S)N/N=C1\CCCCc2ccccc21 | 9.9 | -6.2 | -1.2 | 1.6 | 0.0
O=C(CSc1nc(-c2ccccc2)[nH]c1-c1ccccc1)Nc1ccc2c(c1)OCO2 | -30.2* | x | -4.9 | 2.9 | -4.9
O=C(Nc1ccc(Oc2ccc(NC(=O)c3ccco3)c(NC(=O)c3ccco3)c2)cc1)c1ccco1 | 8.3 | -92.6* | -5.0 | 8.0 | 24.1
Cc1ccc(NC(=O)C(OC(=O)c2ccc(O)cc2)c2ccccc2)cc1Cl (stereo unspecified) | -41.0* | 10.6 | 2.8 | 7.6 | 0.1
C=CCn1c(SCC(=O)NC2CCCCC2)nnc1-c1sc(N)nc1C | 3.6 | -51.0* | -3.1 | 3.4 | -0.8
CCn1c(SCc2ccc(F)cc2Cl)nc(=O)c2c(C(=O)OC)cc(C3CC3)nc21 | 4.3 | x | 7.4 | 3.2 | -0.1
O=C(CSc1nccn1-c1ccc(Cl)cc1)Nc1ccc2c(c1)OCO2 | -49.3* | 0.0 | -10.5 | 5.2 | -8.3
O=C(NC(=S)Nc1ccc(CN2CCOCC2)cc1)c1cccc([N+](=O)[O-])c1 | -11.2 | 0.0 | 10.7 | 7.7 | -17.8
O=C1NC(=Nc2ccccc2)/C(=C/c2ccco2)S1 | -36.6* | -22.8 | -10.6 | 5.6 | -9.6
O=C(Cc1cccc([N+](=O)[O-])c1)Nc1ccc(C(=O)N2CCOCC2)cc1 | x | 0.0 | x | x | 5.1

Compound activity as filed in PubChem BioAssay.
